Screening data as filed in PubChem.
In the library only some 21% were active in any assay of this set; here they are far more common.
NS1 inh: qHTS Assay for Inhibitors of Influenza NS1 Protein Function. 0.4% of 270,000 active. Potency, µM (series often up to 46.1 µM), inactives show top-dose activity, positive = more growth; calls by dose curve; note: potency is the fitted concentration of half-maximal effect; actives are rising curves; nearly all actives have a fitted effect of over 50% in size
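S. cerevisiae expressing influenza A NS1, grown in glucose, washed, then diluted 1:100 into pH 6.0 -URA galactose medium with 23 nl compound. Growth recovery read as OD600; NS1-free strain serves as control.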
CHX counter: Cycloheximide Counterscreen for Small Molecule Inhibitors of Shiga Toxin. cell reporter, cycloheximide protein synthesis inhibition counterscreen. max response, %. 12% of 300,000 active. AID 2314, 2010; in the data active = max response mostly above about 13%, no sharp cut-off; inactive = mostly below about 14%; note: read at 38.3 µM for the half of the compounds with a filed dose; 0% is about no effect
Sm TGR inh: qHTS Assay for the Inhibitors of Schistosoma Mansoni Peroxiredoxins | Schistosoma mansoni thioredoxin glutathione reductase (TGR), Q962Y6 | purified TGR, DTNB reduction, TNB absorbance 405 nm | Potency, µM (series often up to 114 µM), for the others: top-dose activity change, negative = inhibition, actives largely listed as inhibitors | 3% of 360,000 active | AID 485364, 2010; note: potency is the fitted concentration of half-maximal effect; % is set by controls: 0 for no effect and ±100 for the full control effect; nearly all actives have a fitted effect of over 60% in size
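Kinetic colorimetric format: TGR-catalysed, NADPH-driven DTNB reduction monitored via TNB absorbance. Enzyme dispensed at 20 nM; compound exposure 15 min at room temperature before reaction start.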
Pf growth 96h: Primary qHTS for delayed death inhibitors of the malarial parasite plastid, 96 hour incubation. P. falciparum luciferase reporter growth, 96 h. Potency, µM (top dose mostly 28.7 µM), for inactives: at the top dose activity change, negative = inhibition, usual class: inhibitors. 6.9% of 320,000 active; note: potency is the fitted concentration of half-maximal effect; % is set by controls: 0 for no effect and ±100 for the full control effect
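96 h incubation, 37 C, 5% CO2, of luciferase-reporter P. falciparum-infected RBCs (2% hematocrit, 0.05% parasitemia final) with test compounds; endpoint luminescence.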
Shiga toxin inh: A qHTS for Small Molecule Inhibitors of Shiga Toxin; Vero cells, Shiga toxin protein synthesis inhibition reporter; 9.2% of 290,000 active; inhibition, % at 38.7 µM; AID 2315, 2010; in the data active = inhibition mostly above about 28%, no sharp cut-off; inactive = mostly below about 43%; note: 0% is about no effect
Pf growth 48h: Primary qHTS for delayed death inhibitors of the malarial parasite plastid, 48 hour incubation. 5.9% of 310,000 active. P. falciparum luciferase growth in erythrocytes, 48 h. AID 504832, 2011. Potency, µM (highest dose often 28.7 µM), inactives show at the highest dose activity change, negative = inhibition, most hits filed as inhibitors; note: potency is the fitted concentration of half-maximal effect; % is set by controls: 0 for no effect and ±100 for the full control effect
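Compounds are pin-transferred into medium, infected erythrocytes (2% hematocrit, 0.1% parasitemia final) are added, and plates sit one parasite generation at 37 C in 5% CO2. Detection reagent is then added and luminescence measured.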
Numbers without * were called inactive; u = inconclusive; x = no result given; ! = repeats disagree; [ ] = dose if it differs, or a comment. Unless noted, calls come from the whole dose curve; as a rule, active = well fitted curve in the direction sought with a large enough effect; inconclusive = small, poorly fitted or top-dose-only effect, or another doubt; inactive = no such curve, though single readings can be large; an effect the other way counts as inactive or inconclusive.

SMILES	NS1 inh	CHX counter	Sm TGR inh	Pf growth 96h	Shiga toxin inh	Pf growth 48h
CCc1ccccc1NC(=O)Cc1ccc(-n2cccc2)cc1	4%	0	-3%	-8%	-8	-9%
COc1ccc(C2=NOC(C(=O)Nc3ccc4c(c3)OCO4)C2)cc1OC (stereo unspecified)	x	28*	-10%	-7%	89*	-22%
Cc1ccccc1Cn1c(=O)n(CCCC(=O)NCc2ccco2)c(=O)c2ccccc21	-1%	14*	-22%	u	14	u
CC1=CC2=NC(=O)/C(=C\c3cccn3CCOc3cc(C)ccc3C)C(=N)N2O1	23%	-2	-2%	17%	-8	u
COc1ccc(NC(=O)CSc2nnc(-c3ccco3)c(-c3ccco3)n2)cc1OC	4%	4	5.6µM*	26%	1	1%
CC(=O)Nc1ccc2c(c1)C(=O)c1ccccc1C2=O	-71%	51*	4%	x	84*	284%
O=C(CSc1nc2cc(Cl)ccc2s1)NC(=O)NCc1ccco1	3%	1	-28%	30%	-6	25%
c1ccc2[nH]c(-c3cscn3)nc2c1	-10%	53*	10%	14%	102*	85%
Cc1cc(C)c(OCCCCCn2ccnc2)c(C)c1	-13%	-3	-4%	321%	-5	13µM*
COc1ccc(-n2cccc2/C=C/[N+](=O)[O-])cc1	-30%	-8	25µM*	3.3µM*	-20	u
COc1ccccc1N1CCN(C(=O)COc2ccc(C)cc2Br)CC1	-74%	6	0%	u	43	-14%
CCOc1ccccc1NC(=O)CSc1ccc(-c2sc(C)nc2C)nn1	-28%	-1	-2%	10µM*	-3	u
O=S(=O)(c1ccc(Cl)cc1Cl)n1ccnc1	x	x	32%	x	x	x
Cc1cccc(C)c1Nc1nnc(SC/C(O)=C(\C#N)c2nc3ccccc3[nH]2)s1	u	-2	5%	u	9	u
Cn1ccc(C(=O)OCC(=O)c2ccccc2)n1	1%	17*	-3%	38%	59	36%
Cc1ccc(C)c(OCc2nc3ccccc3n2C)c1	x	x	-4%	x	x	x
CCCCOc1ccc(N=Cc2ccc[nH]2)cc1	-27%	1	7%	4%	x	64%
COc1ccc(N(CC(=O)NCc2ccccc2OC)S(=O)(=O)c2c(C)nn(C)c2C)cc1	-33%	-1	2%	46%	-6	x
COc1ccc(C(=O)Nc2cc(-c3ccc(C)cc3)no2)cc1	-4%	9	9%	30%	16	28%
O=C(CC1CS(=O)(=O)CC1CC(=O)Oc1ccccc1F)Oc1ccccc1F (stereo unspecified)	-34%	-4	3%	6%	-4	-5%
CCOc1ccc(-c2nnc(SCC(=O)NC(C)(C)C)nc2-c2ccc(OCC)c(OC)c2)cc1OC	3%	-3	0%	u	-4	2.3µM*
Cc1ccc2c(c1)C(N1CCCC1=O)CC(c1ccco1)N2 (stereo unspecified)	-72%	53*	10µM*	u	92*	148%
c1csc(-c2csc3nc(CN4CCOCC4)nc(NCc4ccc5c(c4)OCO5)c23)c1	-37%	8	-20%	8.3µM*	1	u
CCc1ccc(NC(=O)C2CCN(C(=O)[C@@H]3Cc4ccccc4CN3)CC2)cc1	u	34*	8%	u	60*	-23%
Cc1ccc(C(=O)Nc2ccc(N3CCN(C)CC3)cc2)c(Cl)c1	8%	42*	10%	10µM*	62*	110%
SMILES	NS1 inh	CHX counter	Sm TGR inh	Pf growth 96h	Shiga toxin inh	Pf growth 48h
CC(C)(C)Cc1nnc(NC(=O)CSc2ccccc2)s1	22%	13*	5%	u	14	14%
O=C(/C=C/c1cc([N+](=O)[O-])ccc1OC(F)F)Nc1cccc(OC(F)F)c1	6%	-3	-3%	8.3µM*	-8	u
S=C(Nc1ccc(Cl)c(Cl)c1)NC1CCN(Cc2ccccc2)CC1	-8%	-7	-10%	u	-7	4.1µM*
Cc1ccc(N(C)C(=O)n2cnc3ccccc32)cc1	0%	15	-1%	9.3µM*	3	3.7µM*
CCn1c(C)nc2cc(C(=O)NNC(=O)Nc3ccc(Cl)c(Cl)c3)ccc21	0%	-2	-10%	1%	24	-1%
COc1ccc(/C=C(/NC(=O)c2ccc(OC)cc2)C(=O)NCCc2c[nH]c3ccccc23)cc1	u	-2	2%	u	10	u
CCOC(=O)C(=Cc1ccc(OCc2ccc([N+](=O)[O-])cc2)c(OC)c1)C(=O)OCC	-3%	43*	-8%	u	27	u
C/C(=N\NC(=O)CCc1ccccc1)C1C(=O)c2ccccc2C1=O	-4%	24*	-10%[57.1 µM]	4%	67*	4%
c1cc2c(cc1NC1CCCCCC1)OCO2	1%	16*	u	u	11	1%
Cc1cc(C)c(OCC(=O)Nc2ccc(N3CCOCC3)cc2)c(Br)c1	9%	-3	-3%	19%	-38	-10%
O=C(O)C1CCCN1c1ncnc2c1oc1ccccc12 (stereo unspecified)	-6%	43*	-3%	x	49*	48%
COc1ccc(-c2c(C#N)c(SCC(=O)Nc3ccc(C)c(C)c3)nc(C)c2C(=O)Nc2ccccc2)cc1OC	x	x	2%	x	x	x
COc1nc(-c2ccccc2)nnc1-c1ccccc1	-37%	41*	x	108%	85*	119%
O=C(OC1CCCCC1=O)c1cccc(S(=O)(=O)N2CCOCC2)c1 (stereo unspecified)	x	x	-2%	4%	x	10%
O=C(COc1ccc(Cl)cc1)OCc1cc(=O)n2nc(-c3cccs3)sc2n1	x	x	1%	x	x	x
O=C(NCCCCCCNC(=O)c1cccs1)c1cccs1	7%	-3	8%	28%	-7	3%
